From PubChem BioAssay (NCI)
The panel holds about 83,000 compounds, 20% with a hit somewhere; the sample as a whole holds those more often.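 Activity criterion: percent growth below 10, measured after cells in 96-well plates were exposed to a single compound concentration for 48 hours.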 Active and inactive are the calls of the source.

Test system: MCF7 breast
Experiment: NCI-60 one-dose screen, 48 h (100 = growth as untreated, 0 = no growth, -100 = all killed)
Conditions: 10 µM

Structure (SMILES) | growth
O=C1CSC(=S)N1/N=C/c1ccc(Cl)s1 | 101% (inactive)
COc1ccc(-c2onc(N)c2-c2cc(OC)c3c(c2)OCO3)cc1 | 8.88% (active)
COc1cc(/C=C/c2cc(/C=C/c3ccc(O)c(OC)c3)n(C(=O)Nc3ccc(C)cc3)n2)ccc1O | 6.3% (active)
COc1cc(NC(=O)Nc2cnc(Nc3ccc(N4CCOCC4)cc3)nc2Oc2cccc(OC)c2)cc(OC)c1 | 50.6% (inactive)
CC(=O)N[C@H](C(=O)N[C@@H](CCCNC(=N)N)C(=O)N[C@@H](CCCCN)C(=O)N[C@@H](CCCNC(=N)N)C(=O)NC(C(=O)N[C@@H](CC(C)C)C(=O)N[C@@H](CCCNC(=N)N)C(=O)N[C@@]1(C)CCC/C=C\CCC[C@@](C)(C(=O)N[C@@H](CCCNC(=N)N)C(=O)N[C@@H](CCC(=O)O)C(=O)N[C@@H](CC(C)C)C(=O)N[C@H](C(=O)N[C@@H](CCC(=O)O)C(N)=O)C(C)C)NC(=O)[C@H](CCC(N)=O)NC(=O)[C@H](CC(C)C)NC(=O)[C@H](CC(C)C)NC1=O)[C@@H](C)O)C(C)C (some centres not stated) | -79.8% (active)
Oc1ccc(/C=N/N=C2c3ccccc3-c3ccccc32)c(O)c1 | 43.3% (inactive)
C[C@@H](C[C@H](CCO)c1ccccc1)c1ccc2ccccc2c1 | -63% (active)

Test system: HCT-116 colon
Experiment: as above
Conditions: 10 µM

Structure (SMILES) | growth
Oc1cccc(-c2nc3sccn3c2-c2ccncn2)c1 | 97.3% (inactive)
CCOC(=O)c1cc(C(=O)c2cc(OC)c(OC)c(OC)c2)n2ccc(-c3cc[n+](CC(=O)c4cc(OC)c(OC)c(OC)c4)cc3)cc12 | -61.2% (active)
C[C@H]1[C@H](OC(=O)CCC(=O)O)O[C@@H]2O[C@]3(C)CC[C@H]4[C@H](C)CC[C@@H]1[C@@]24OO3 | 14.1% (inactive)
COc1ccc(C(=O)N/N=C/c2cc(C(F)(F)F)ccc2Cl)cc1 | 93.2% (inactive)
COc1ccc(-c2cc(-c3ccc(Cl)cc3)nc(SCCCC(=O)NO)n2)cc1OC | 5.45% (active)
CCC(=O)OC1CCC2C3CCC(=O)OC3C(C)(CCC(=O)O)CC12C (configuration not stated) | 5.1% (active)
OCC1OC(n2ccc3c(NO)ncnc32)C(O)C1O (configuration not stated) | -33.1% (active)
CC(C)(C)c1ccc(S(=O)(=O)N[C@H]2CC[C@H]3[C@@H]4CCc5cc(O)c([N+](=O)[O-])cc5[C@H]4CC[C@]23C)cc1 | 32.6% (inactive)
COc1cc(-c2nn(-c3cccc(NC(=O)CCNc4ccc(N5CCOCC5)cc4)c3)cc2-c2ccncc2)ccc1Cl | 5.29% (active)
COc1cc(-c2nn(-c3cccc(NC(=O)CN4CCOCC4)c3)cc2-c2cccnc2)ccc1Cl | 82.7% (inactive)
O=C(CCCSc1nc(-c2ccccc2)cc(-c2ccc(Cl)cc2)n1)NO | 11.9% (inactive)
CC(C)N(CCOc1cccc(-c2nc3sccn3c2-c2ccnc(S(C)(=O)=O)n2)c1)C(C)C | 44.9% (inactive)
O=C(CCC(C(=O)c1ccccc1)c1ccccc1)c1ccccc1 (configuration not stated) | 50.3% (inactive)
COc1ccc(-c2csc(NC(=O)c3ccc(Cc4n[nH]c(=O)c5cccnc45)cc3)n2)cc1 | 91.9% (inactive)
COc1cc(-c2nn(-c3cccc(NC(=O)CCN4CCN(Cc5ccccc5)CC4)c3)cc2-c2ccncc2)ccc1Cl | 1.3% (active)
COc1cc2cc(Oc3ccc(NC(=O)c4cc(C(F)(F)F)cc(C(F)(F)F)c4)cc3)c(C)nc2cc1OC | 19.2% (inactive)
C[C@]12CCC3c4ccc(O)cc4C[C@@H](CCCCCCCCCS(=O)CCCC(F)(F)C(F)(F)F)C3C1CC[C@@H]2O (some centres not stated) | 71.4% (inactive)
Cc1cc(Cl)ccc1Nc1nc(C(F)(F)F)ccc1C(=O)N/N=C/c1cccc(O)c1 | 17.6% (inactive)
COc1cc(C(=O)/C=C/c2c[nH]c3ccccc23)cc(OC)c1OC | 12.2% (inactive)
CCOC(=O)CC(S(=O)(=O)c1ccccc1)S(=O)(=O)c1ccccc1 | 102% (inactive)
CCNCC(=O)Nc1ccc(C(=O)OCC)cc1 | 96% (inactive)
CCCc1cn(CC(=O)Nc2nc3ccccc3s2)nn1 | 101% (inactive)
COc1cc2cc(Oc3ccc(NC(=O)Nc4ccc(Cl)c(C(F)(F)F)c4)cc3)c(C)nc2cc1OC | -87.3% (active)
COc1cc(/C=C2\CCCC3=C2NC(N)=NC3c2cc(OC)c(OC)c(OC)c2)cc(OC)c1OC (configuration not stated) | -81.6% (active)
COc1ccc(-c2cc(-c3ccc(Cl)cc3)nc(SCCCCCCC(=O)NO)n2)cc1OC | 41.8% (inactive)
